The source of these data is PubChem BioAssay (EPA / NIEHS).

A short description of assay [1]: ATG_PBREM_CIS: Attagene CIS-FACTORIAL HepG2 Assay for human Phenobarbital-responsive Enhancer Module (PBREM) (AID 2282955). As to conditions: HepG2 PBREM cis-reporter, Attagene multiplexed transcription; actives raise or lower the signal. The gist of the method:
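Readout: reporter mRNA, fluorescent RT-PCR fragments separated by capillary electrophoresis. System: HepG2 transiently transfected with cis-regulated reporter units. Exposure: 24 h. Analysis: bidirectional, DMSO baseline.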

In assay [2] the target is Paired box protein Pax-6 (Homo sapiens) (UniProt P26367). Put plainly: ATG_Pax6_CIS: Attagene CIS-FACTORIAL HepG2 Assay for human Paired Box 6 (PAX6) (AID 2282956). To be noted: HepG2 CIS-FACTORIAL PAX6 reporter transcription, RNA readout; actives raise or lower the signal. In outline:
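DMSO-referenced bidirectional fits of reporter mRNA fluorescence; HepG2 with transient cis-promoter MRTUs, 24 h post-dose, RT-PCR plus capillary electrophoresis detection.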

Assay [3] can be described thus: ATG_PXRE_CIS: Attagene CIS-FACTORIAL HepG2 Assay for human Pregnane X Receptor Element (PXRE) (AID 2282957). As to conditions: HepG2 Attagene CIS-FACTORIAL PXRE reporter, mRNA; actives raise or lower the signal. In outline:
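Read-out: fluorescence of reporter-specific RT-PCR products resolved by capillary electrophoresis, fitted bidirectionally relative to DMSO. Human HepG2 liver cells carried transfected cis-promoter reporter units and were exposed to chemicals for 24 h.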

Assay [4] is described as follows: ATG_RORE_CIS: Attagene CIS-FACTORIAL HepG2 Assay for human RAR-related Orphan Receptor Element (RORE) (AID 2282959). As to conditions: HepG2 Attagene cis-factorial RORE reporter, mRNA; actives raise or lower the signal. The gist of the method: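 Measured here: transcript induction of a cis-regulated reporter in HepG2 cells transiently transfected via FuGene 6. After 24 h, RNA was processed by RT-PCR and fluorescent capillary electrophoresis; DMSO defined baseline activity.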

Assay [5] can be described thus: ATG_Sox_CIS: Attagene CIS-FACTORIAL HepG2 Assay for human SRY-box transcription factor (SOX) (AID 2282960). To be noted: HepG2 Attagene cis-factorial SOX reporter, mRNA; actives raise or lower the signal. The gist of the method:
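Using transiently transfected HepG2 cells, reporter transcription driven by cis elements was assessed 24 h after dosing. Signal was fluorescence of capillary-separated RT-PCR products, with DMSO defining baseline activity.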

For assay [6], the target named is Transcription factor Sp1 (Homo sapiens) (UniProt P08047). Put plainly: ATG_Sp1_CIS: Attagene CIS-FACTORIAL HepG2 Assay for human Specificity Protein 1 (Sp1) (AID 2282961). As to conditions: HepG2 Sp1 cis-reporter transcription, actives raise or lower the signal. The gist of the method:
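After transient transfection of HepG2 cells with cis-promoter reporter units and 24 h chemical treatment, reporter transcripts were quantified by RT-PCR and capillary electrophoresis fluorescence. Gain- and loss-of-signal fitted against DMSO.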

A short description of assay [7]: ATG_SREBP_CIS: Attagene CIS-FACTORIAL HepG2 Assay for human Sterol Regulatory Element Binding (SREBP) (AID 2282962). As to conditions: HepG2 Attagene cis-factorial SREBP reporter, mRNA; actives raise or lower the signal. In outline: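 In this cis-format assay, HepG2 liver cells express reporters controlled by promoter elements responsive to native transcription factors. Exposure lasts 24 h; reporter mRNA fluorescence from capillary electrophoresis gives the signal, fitted bidirectionally against DMSO.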

The target in assay [8] is Signal transducer and activator of transcription 3 (Homo sapiens) (UniProt P40763). Put plainly: ATG_STAT3_CIS: Attagene CIS-FACTORIAL HepG2 Assay for human Signal Transducer and Activator of Transcription 3 (STAT3) (AID 2282963). To be noted: HepG2, Attagene cis-factorial STAT3 reporter transcription; actives raise or lower the signal. The gist of the method:
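Cis-factorial format: endogenous transcription factors in HepG2 drive transfected reporter units. After 24 h treatment, reporter RNA was reverse-transcribed, amplified, FAM-labelled and HpaI-digested before CE analysis; activity scored in both directions against DMSO.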

The nature of assay [9]: ATG_TA_CIS: Attagene CIS-FACTORIAL HepG2 Assay for human TA Basal Promoter (AID 2282964). To be noted: HepG2 Attagene CIS-factorial TA basal promoter reporter; actives raise or lower the signal. In outline: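 Multiplexed mRNA reporter assay, HepG2, 24 h. Reporter cDNA amplified, 6-FAM primer-extended, HpaI-cut, CE-sized; DMSO = negative control and baseline.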
The nature of assay [10]: ATG_TCF_b_cat_CIS: Attagene CIS-FACTORIAL HepG2 Assay for human T-Cell-Factor with beta-catenin (TCF/b-cat) (AID 2282965). As to conditions: HepG2 TCF/beta-catenin cis-reporter transcription, actives raise or lower the signal. In outline:
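Endogenous TCF/LEF activity read as reporter transcript level via RT-PCR and capillary electrophoresis fluorescence in transfected HepG2, 24 h exposure; gain or loss of signal fitted against DMSO controls.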

Assay [11] can be described thus: ATG_TAL_CIS: Attagene CIS-FACTORIAL HepG2 Assay for human TAL Basal Promoter (AID 2282966).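 Note: background control endpoint measuring basal TAL promoter reporter mRNA not a specific factor.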 To be noted: HepG2 Attagene cis-factorial TAL promoter reporter; actives raise or lower the signal. The gist of the method:
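HepG2, transient MRTU transfection, 24 h compound exposure; RNA → oligo(dT) RT → PCR → 6-FAM primer extension → HpaI digest → CE fluorescence. Bidirectional curve fit vs DMSO. Background-control readout.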

Assay [12] is described as follows: ATG_TGFb_CIS: Attagene CIS-FACTORIAL HepG2 Assay for human Transforming Growth Factor (TGF) (AID 2282967). As to conditions: HepG2 Attagene CIS TGFb reporter, mRNA transcription; actives raise or lower the signal. The gist of the method:
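Transcript-level reporter readout: HepG2 transfectants, 24 h exposure, RNA to cDNA, reporter-specific PCR, fluorescent primer extension, capillary sizing against ROX standards. Gain- or loss-of-signal relative to DMSO.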

A short description of assay [13]: ATG_VDRE_CIS: Attagene CIS-FACTORIAL HepG2 Assay for human Vitamin D Receptor Element (VDRE) (AID 2282968). To be noted: HepG2 VDRE cis-reporter transcription, actives raise or lower the signal. In outline: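 Measures endogenous factor activity through cis-element-driven reporter transcripts in transiently transfected HepG2. Cells are treated 24 h; reporter mRNA is quantified by RT-PCR and capillary electrophoresis; fitting is bidirectional.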

The target of assay [14] is Estrogen receptor (Homo sapiens) (UniProt P03372). Put plainly: ATG_ERa_TRANS: Attagene TRANS-FACTORIAL HepG2 Assay for human Estrogen Receptor alpha (ERa) (AID 2282970; active = hit-call score of the fitted dose curve at least 0.9, where 1 is the maximum). As to conditions: HepG2 Attagene TRANS ERa GAL4 reporter, mRNA. The gist of the method: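 Reporter mRNA induction after 24 hours, detected by fluorescent RT-PCR and capillary electrophoresis, gives the read-out. Cells are HepG2 transiently transfected with GAL4-UAS reporter transcription units responding to chimeric NR-Gal4. Activity is taken as gain of signal over DMSO baseline.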
Chain of Estrogen receptor (Homo sapiens) (P03372 whole entry, looked up, the tested form may be a part): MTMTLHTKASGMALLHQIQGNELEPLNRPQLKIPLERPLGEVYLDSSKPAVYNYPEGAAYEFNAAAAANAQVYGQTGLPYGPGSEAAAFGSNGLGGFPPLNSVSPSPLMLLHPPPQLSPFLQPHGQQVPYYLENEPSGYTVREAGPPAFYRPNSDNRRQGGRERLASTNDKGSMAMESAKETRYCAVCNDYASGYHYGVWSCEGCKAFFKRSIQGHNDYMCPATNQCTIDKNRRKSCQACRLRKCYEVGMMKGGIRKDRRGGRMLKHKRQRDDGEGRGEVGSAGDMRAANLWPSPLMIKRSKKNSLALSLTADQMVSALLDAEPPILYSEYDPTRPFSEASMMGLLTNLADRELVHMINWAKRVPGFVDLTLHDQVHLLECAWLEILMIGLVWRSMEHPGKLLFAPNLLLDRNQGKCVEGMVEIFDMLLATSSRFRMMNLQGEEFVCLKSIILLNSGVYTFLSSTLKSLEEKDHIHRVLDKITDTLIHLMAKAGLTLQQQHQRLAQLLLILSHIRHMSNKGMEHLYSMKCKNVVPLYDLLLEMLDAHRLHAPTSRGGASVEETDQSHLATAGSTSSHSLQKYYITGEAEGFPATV

The target of assay [15] is X-box-binding protein 1 (Homo sapiens) (UniProt P17861). Put plainly: ATG_Xbp1_CIS: Attagene CIS-FACTORIAL HepG2 Assay for human X-box Binding Protein 1 (XBP1) (AID 2282972). As to conditions: HepG2 XBP1 cis-element reporter, Attagene multiplex; actives raise or lower the signal. The gist of the method: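 Changes in reporter transcript abundance, read by RT-PCR and capillary electrophoresis, reflect endogenous transcription factor activity. Transfected HepG2 cells received compound for 24 hours; DMSO defined baseline for bidirectional analysis.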
Chain of X-box-binding protein 1 (Homo sapiens) (P17861 whole entry, looked up): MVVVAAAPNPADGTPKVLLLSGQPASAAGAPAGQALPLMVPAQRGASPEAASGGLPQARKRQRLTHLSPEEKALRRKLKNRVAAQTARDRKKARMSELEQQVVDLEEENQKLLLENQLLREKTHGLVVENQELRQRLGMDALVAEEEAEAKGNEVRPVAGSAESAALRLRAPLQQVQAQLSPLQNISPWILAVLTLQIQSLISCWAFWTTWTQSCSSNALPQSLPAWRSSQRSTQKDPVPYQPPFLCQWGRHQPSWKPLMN

Assay [16] in a line: ATG_M_19_TRANS: Attagene TRANS-FACTORIAL HepG2 Assay for M19 Transcription Factor (Internal Marker) (AID 2282974; active = hit-call score of the fitted dose curve at least 0.9, where 1 is the maximum). As to conditions: HepG2 Attagene TRANS-FACTORIAL M19 internal marker reporter. The gist of the method: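 Gain-of-signal in reporter mRNA, relative to DMSO, was scored from capillary electrophoresis fluorescence. HepG2 cells carried transiently transfected multiple reporter transcription units and were incubated with test chemicals for 24 h.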

Assay [17] is described as follows: ATG_PPRE_CIS: Attagene CIS-FACTORIAL HepG2 Assay for human Peroxisome Proliferator-activated Response Element (PPRE) (AID 2282958). As to conditions: HepG2 PPRE cis-element reporter, Attagene transcription factor profiling; actives raise or lower the signal. The gist of the method:
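After human HepG2 hepatoma cells were transiently transfected with cis-promoter reporter constructs, they were exposed to test chemicals for 24 hours. Reporter RNA was then reverse-transcribed, PCR-amplified, FAM-labeled, HpaI-digested and quantified by capillary electrophoresis.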

Assay [18] concerns the target Nuclear receptor subfamily 1 group I member 3 (Homo sapiens) (UniProt Q14994). Briefly: ATG_CAR_TRANS: Attagene TRANS-FACTORIAL HepG2 Assay for human Constitutive Androstane Receptor (CAR) (AID 2282969; active = hit-call score of the fitted dose curve at least 0.9, where 1 is the maximum;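 note: activators raise reporter mRNA above DMSO so AC50 marks induction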). As to conditions: HepG2 Attagene TRANS-FACTORIAL CAR reporter. In outline:
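Signal is reporter mRNA induction relative to DMSO, measured 24 h after dosing by RT-PCR with fluorescent primer extension and capillary electrophoresis. Human HepG2 liver cells carried transiently transfected chimeric NR-Gal4/GAL4-UAS reporter constructs.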

For assay [19], the target named is Steroid hormone receptor ERR1 (Homo sapiens) (UniProt P11474). Briefly: ATG_ERRa_TRANS: Attagene TRANS-FACTORIAL HepG2 Assay for human Estrogen-Related Receptor alpha (ERRa) (AID 2282971; active = hit-call score of the fitted dose curve at least 0.9, where 1 is the maximum). To be noted: HepG2 Attagene TRANS reporter, ERRa transactivation. The gist of the method: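 Transfected HepG2, 24 h dosing, ERRa-Gal4 chimera driving GAL4-UAS reporter. Readout: reporter mRNA via RT-PCR plus capillary electrophoresis (fluorescence). Positive direction vs DMSO control.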
Chain of Steroid hormone receptor ERR1 (Homo sapiens) (P11474 whole entry, looked up, the tested form may be a part): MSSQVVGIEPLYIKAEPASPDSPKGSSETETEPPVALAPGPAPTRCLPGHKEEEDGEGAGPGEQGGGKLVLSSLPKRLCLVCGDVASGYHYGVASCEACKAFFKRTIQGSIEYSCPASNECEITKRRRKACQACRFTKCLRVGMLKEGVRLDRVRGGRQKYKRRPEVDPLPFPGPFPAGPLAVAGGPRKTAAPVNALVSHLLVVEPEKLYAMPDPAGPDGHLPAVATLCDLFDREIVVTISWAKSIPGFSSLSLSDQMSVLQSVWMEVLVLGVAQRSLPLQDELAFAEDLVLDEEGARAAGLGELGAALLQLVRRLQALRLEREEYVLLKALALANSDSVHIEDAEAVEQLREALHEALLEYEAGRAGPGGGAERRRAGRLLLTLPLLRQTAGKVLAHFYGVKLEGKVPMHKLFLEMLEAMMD

Assay [20] can be described thus: ATG_GAL4_TRANS: Attagene TRANS-FACTORIAL HepG2 Assay for GAL4 (Internal Marker) (AID 2282976; active = hit-call score of the fitted dose curve at least 0.9, where 1 is the maximum). As to conditions: HepG2 Attagene TRANS GAL4 internal marker reporter. The gist of the method: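 RT-PCR/capillary electrophoresis readout of reporter mRNA. HepG2, transient MRTU transfection (GAL4-UAS reporters), 24 h compound exposure. Background-control endpoint, positive direction vs DMSO baseline.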

Records with an inconclusive call do not appear. The source made the active and inactive calls. Rule for the calls, unless noted: active = hit-call score of the fitted dose curve at least 0.9, where 1 is the maximum; inactive = score below 0.9.

Chain of Nuclear receptor subfamily 1 group I member 3 (Homo sapiens) (Q14994 whole entry, looked up, the tested form may be a part): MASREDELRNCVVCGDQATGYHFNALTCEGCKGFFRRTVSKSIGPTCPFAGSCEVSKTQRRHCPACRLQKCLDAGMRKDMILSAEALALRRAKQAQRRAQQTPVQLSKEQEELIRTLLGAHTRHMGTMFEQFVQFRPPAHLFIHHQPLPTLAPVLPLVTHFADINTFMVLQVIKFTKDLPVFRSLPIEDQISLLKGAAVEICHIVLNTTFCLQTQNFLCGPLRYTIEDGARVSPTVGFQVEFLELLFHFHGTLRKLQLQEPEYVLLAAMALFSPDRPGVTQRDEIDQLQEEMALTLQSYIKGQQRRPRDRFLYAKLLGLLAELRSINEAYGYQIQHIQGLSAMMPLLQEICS
Chain of Transcription factor Sp1 (Homo sapiens) (P08047 whole entry, looked up): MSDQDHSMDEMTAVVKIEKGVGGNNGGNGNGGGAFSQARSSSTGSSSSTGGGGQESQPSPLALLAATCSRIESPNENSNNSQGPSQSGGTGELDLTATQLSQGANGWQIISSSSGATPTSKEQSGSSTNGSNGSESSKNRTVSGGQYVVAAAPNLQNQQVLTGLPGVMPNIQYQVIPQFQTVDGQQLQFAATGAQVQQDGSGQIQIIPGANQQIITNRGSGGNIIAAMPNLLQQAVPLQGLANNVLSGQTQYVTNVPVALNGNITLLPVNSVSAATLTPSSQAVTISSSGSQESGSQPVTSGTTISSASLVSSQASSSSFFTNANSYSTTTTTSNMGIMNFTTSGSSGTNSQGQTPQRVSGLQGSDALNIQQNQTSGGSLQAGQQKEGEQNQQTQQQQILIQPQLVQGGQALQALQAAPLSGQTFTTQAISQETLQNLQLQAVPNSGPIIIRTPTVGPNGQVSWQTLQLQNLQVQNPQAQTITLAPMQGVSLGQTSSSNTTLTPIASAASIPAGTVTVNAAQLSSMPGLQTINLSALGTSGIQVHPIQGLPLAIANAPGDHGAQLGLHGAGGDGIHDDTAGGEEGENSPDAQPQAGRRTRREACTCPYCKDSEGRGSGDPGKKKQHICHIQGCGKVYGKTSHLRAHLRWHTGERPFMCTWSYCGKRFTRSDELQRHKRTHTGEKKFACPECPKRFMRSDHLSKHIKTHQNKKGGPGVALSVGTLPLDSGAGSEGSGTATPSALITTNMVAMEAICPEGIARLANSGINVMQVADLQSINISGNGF
Chain of Paired box protein Pax-6 (Homo sapiens) (P26367 whole entry, looked up): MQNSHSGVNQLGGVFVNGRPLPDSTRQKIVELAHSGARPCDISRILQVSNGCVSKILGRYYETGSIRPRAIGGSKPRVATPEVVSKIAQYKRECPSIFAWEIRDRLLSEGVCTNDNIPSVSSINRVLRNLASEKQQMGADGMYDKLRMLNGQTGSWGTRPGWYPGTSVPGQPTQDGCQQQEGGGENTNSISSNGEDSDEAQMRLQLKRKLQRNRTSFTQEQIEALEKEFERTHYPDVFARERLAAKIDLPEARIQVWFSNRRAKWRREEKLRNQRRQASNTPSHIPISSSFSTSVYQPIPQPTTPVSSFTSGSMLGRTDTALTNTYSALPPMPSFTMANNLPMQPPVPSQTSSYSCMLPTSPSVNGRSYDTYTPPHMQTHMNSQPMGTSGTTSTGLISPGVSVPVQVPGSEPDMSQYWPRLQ
Chain of Signal transducer and activator of transcription 3 (Homo sapiens) (P40763 whole entry, looked up): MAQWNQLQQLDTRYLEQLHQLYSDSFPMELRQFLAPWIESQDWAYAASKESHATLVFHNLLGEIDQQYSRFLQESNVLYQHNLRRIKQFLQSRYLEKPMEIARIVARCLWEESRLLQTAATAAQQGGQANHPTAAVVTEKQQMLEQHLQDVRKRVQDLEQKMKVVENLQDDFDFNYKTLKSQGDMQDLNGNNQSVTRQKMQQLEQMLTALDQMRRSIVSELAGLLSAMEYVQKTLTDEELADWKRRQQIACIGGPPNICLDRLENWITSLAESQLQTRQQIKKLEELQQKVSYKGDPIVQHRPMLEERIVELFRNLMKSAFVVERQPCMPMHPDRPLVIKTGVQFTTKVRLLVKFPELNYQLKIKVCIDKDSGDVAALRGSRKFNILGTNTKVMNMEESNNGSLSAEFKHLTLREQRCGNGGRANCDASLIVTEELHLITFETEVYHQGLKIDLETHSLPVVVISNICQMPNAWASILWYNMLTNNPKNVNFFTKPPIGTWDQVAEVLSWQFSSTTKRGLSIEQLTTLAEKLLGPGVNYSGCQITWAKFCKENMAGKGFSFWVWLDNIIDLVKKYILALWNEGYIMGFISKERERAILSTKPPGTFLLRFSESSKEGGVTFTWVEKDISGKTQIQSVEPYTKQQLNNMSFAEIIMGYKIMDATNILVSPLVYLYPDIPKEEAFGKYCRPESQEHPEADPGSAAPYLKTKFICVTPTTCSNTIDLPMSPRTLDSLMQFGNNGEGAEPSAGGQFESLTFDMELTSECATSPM

For `COc1ccc(C(C)=O)cc1`, the result in assay [1], in assay [2], in assay [3], in assay [4], in assay [5] and in assay [6] was inactive. The outcome in assay [7], in [8], in assay [9], in [10], in assay [11] and in assay [12] was inactive. Moreover, the compound was classed as inactive in assay [13], in assay [14], in assay [15] and in [16].
Consider `O=C1CCCCCCCCCCCC(=O)OCCO1`, for which the outcome in assay [1], in assay [2], in assay [3], in assay [17], in [4] and in assay [5] was inactive. For the same compound, the call in assay [7], in assay [9], in assay [10], in assay [11], in assay [13] and in assay [18] was inactive. In addition, the result in [19], in assay [15] and in assay [16] was inactive.
In the case of `CCCCCC#CC(=O)OC`, the outcome in assay [1], in assay [2], in assay [17], in assay [4], in assay [5] and in assay [7] was inactive. Also, the compound was classed as inactive in [8], in assay [9], in assay [10], in assay [12], in [13] and in assay [14]. Besides, the result in assay [15] and in [16] was inactive. Also, the AC50 (in general, the concentration giving half of the maximal activity seen) in [3] was 20.2 µM (active).
On to `O=c1cc(-c2ccc(O)cc2)oc2cc(O)cc(O)c12`, for which the result in assay [1], in assay [5], in assay [6], in assay [7], in assay [8] and in assay [9] was inactive. Also, the compound was classed as inactive in assay [10], in assay [12], in [18] and in assay [16]. Further, the AC50 in assay [2] is 21.7 µM (active); in assay [3] it was 14 µM (active); in assay [17], 26.7 µM (active); in assay [15], 16.2 µM (active).
Regarding `O=C(O)c1ccccc1O`, the outcome in assay [1], in assay [2], in assay [3], in assay [4], in [5] and in assay [6] was inactive. In addition, the compound was classed as inactive in assay [7], in [8], in assay [9], in [10], in assay [11] and in [12]. Further, the result in [13], in assay [18], in assay [14], in [19], in [15] and in assay [16] was inactive. For the same compound, the compound was called inactive in [20].
On to `CC(=O)CCC(=O)O`, for which the outcome in assay [1], in [2], in [4], in assay [5], in assay [6] and in [7] was inactive. The compound was called inactive in assay [8], in assay [9], in [12], in assay [13], in assay [15] and in assay [16]. Moreover, in assay [3], the AC50 was 63.8 µM (active).
Turning to `CCOC(=O)CCCCCCCCC(=O)OCC`, the result in assay [1], in assay [2], in [3], in assay [4], in assay [5] and in assay [6] was inactive. Besides, the call in [7], in [8], in [9], in assay [10], in assay [11] and in assay [12] was inactive. The call in assay [13], in assay [14], in assay [15], in assay [16] and in assay [20] was inactive.
